PubChem BioAssay (NCATS)
Results filed as inconclusive are left out. Activity calls are given as the source filed them. The call rests on the fitted dose curve; in most records, active means well fitted curve in the direction sought with a large enough effect; inconclusive means small, poorly fitted or top-dose-only effect, or another doubt; inactive means no such curve, though single readings can be large; an effect the other way counts as inactive or inconclusive.

Assays:
[1] = molecular target: Glutathione peroxidase 1 (Homo sapiens) (UniProt P07203); experiment: Primary qHTS Assay for Inhibitors of Recombinant Selenoprotein Glutathione Peroxidase 1 (GPX1) (AID 1845191); further: nearly all actives have a fitted effect of over 65% in size; on activity, negative = inhibition: on the % scale 0 is the no-effect control and ±100 the full control effect
Glutathione peroxidase 1 (Homo sapiens), sequence (P07203 whole entry, looked up): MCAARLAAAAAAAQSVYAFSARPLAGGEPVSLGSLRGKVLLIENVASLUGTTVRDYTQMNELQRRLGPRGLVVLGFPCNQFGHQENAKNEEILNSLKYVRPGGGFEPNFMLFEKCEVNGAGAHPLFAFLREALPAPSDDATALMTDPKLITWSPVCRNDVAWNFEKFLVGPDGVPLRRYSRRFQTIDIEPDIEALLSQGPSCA
How it was run: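 Recombinant GPX1 (10 nM final) was preincubated with compound for 30 min at room temperature, then reacted with 1 mM GSH, 0.5 mM CHP, 0.5 mM NADPH and 100 nM glutathione reductase; NADPH fluorescence (340/450 nm) was read at 0 and 15 min.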

[2] = molecular target: Phospholipid hydroperoxide glutathione peroxidase GPX4 (Homo sapiens) (UniProt P36969); experiment: Primary qHTS Assay for Inhibitors of Recombinant Selenoprotein Glutathione Peroxidase 4 (GPX4) (AID 1845192); further: nearly all actives have a fitted effect of over 65% in size; on activity change, negative = inhibition: series mostly up to about 50 µM; on the % scale 0 is the no-effect control and ±100 the full control effect
Phospholipid hydroperoxide glutathione peroxidase GPX4 (Homo sapiens), sequence (P36969 whole entry, looked up): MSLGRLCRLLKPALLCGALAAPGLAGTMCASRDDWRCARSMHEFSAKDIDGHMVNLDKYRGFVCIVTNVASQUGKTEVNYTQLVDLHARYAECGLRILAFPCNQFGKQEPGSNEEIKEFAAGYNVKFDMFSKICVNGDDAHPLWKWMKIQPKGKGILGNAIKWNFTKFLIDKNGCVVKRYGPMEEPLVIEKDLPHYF
How it was run: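 GR-coupled readout: 100 nM GR, 1 mM GSH, 0.5 mM NADPH; NADPH fluorescence (ex 340/em 450 nm) read at t=0 and after 15 min RT. GPX4 200 nM, preincubated 30 min with compound; substrate 0.5 mM CHP.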

[3] = molecular target: Luciferin 4-monooxygenase (Photinus pyralis) (UniProt P08659); experiment: Primary firefly luciferase (FLuc) qHTS assay for identification of artifact compounds. (AID 1845220); further: nearly all actives have a fitted effect of over 60% in size;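 on activity change, negative = inhibition: series mostly up to about 54 µM; plate controls were DMSO vehicle for no effect and no enzyme for full effect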
How it was run: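 In this counter-screen for luciferase artifacts, test compounds met substrate (10 uM each luciferin and ATP) before 10 nM enzyme started the reaction. Light output was measured 5 min later.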

[4] = Primary fluorescence-based thiol-reactive (MSTI) qHTS assay for identification of artifact compounds. (AID 1845221); further: nearly all actives have a fitted effect of over 65% in size; further: potency means the concentration at half of the fitted maximal effect;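 on activity change, negative = thiol reactive: series mostly up to about 54 µM; thiol-reactive compounds lower the probe fluorescence signal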
How it was run: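 Reactivity toward the thiol probe MSTI (4 uM) is scored by fluorescence at Ex/Em 525/598 nm after 1 h at room temperature. Acetyl-MSTI and MSTI define the activity scale.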

[5] = system: Nanoluciferase (engineered Oplophorus gracilirostris luciferase); experiment: Primary Nanoluciferase (NLuc) qHTS assay for identification of artifact compounds. (AID 1845222);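 further: NLuc secreted into diluted conditioned medium of S16 cells; series mostly up to about 54 µM; 0% = DMSO and -100% = no enzyme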
How it was run: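 Using secreted nanoluciferase in S16 culture medium (0.22 um filtered, 1:55 dilution), compounds were preincubated 15 min at RT. Signal was generated with Nano-Glo reagent (1:100) over 5 min.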

[6] = Primary redox qHTS assay for identification of artifact compounds. (AID 1845223);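 further: 0% = DMSO and 100% = reference compound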
How it was run: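 Amplex Red (25 uM) and HRP (250 mU/mL) in HBSS, with compounds for 15 min, then 250 uM DTT for 30 min, room temperature, dark. Fluorescence 525/598 nm read; normalized to DMSO and 10 uM DA3003; Hill fit.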

CC(C)=CCC[C@](C)(O[C@@H]1O[C@H](CO)[C@@H](O)[C@H](O)[C@H]1O)[C@H]1CC[C@]2(C)[C@@H]1[C@H](O)CC1[C@@]3(C)CC[C@H](O)C(C)(C)C3[C@@H](O[C@@H]3O[C@H](CO)[C@@H](O)[C@H](O)[C@H]3O)C[C@]12C (stereo not given in full)
inactive: Potency [1] | Potency [2] | Potency [3] | Potency [4] | Potency [5] | Potency [6]

COc1ccc2nc(S(=O)(=O)Cc3ncc(C)c(OC)c3C)[nH]c2c1
inactive: Potency [1] | Potency [2] | Potency [3] | Potency [4] | Potency [5] | Potency [6]

CC1CC(C(O)C(C)(C)O)OC2CC3(C)C4(C)CCC5C(C)(C)C(=O)CCC5(C)C4CCC3(O)C12O (stereo not given)
inactive: Potency [1] | Potency [2] | Potency [3] | Potency [4] | Potency [5] | Potency [6]

CC(C)(O)/C=C/CC(C)(O)C1C(O)CC2(C)C3CCC4C(C)(C)C(=O)CCC4(C)C3CCC12C (stereo not given)
inactive: Potency [1] | Potency [2] | Potency [3] | Potency [4] | Potency [5] | Potency [6]

O=C(CC(c1ccccc1)c1ccccc1)N1CCN(C(c2ccccc2)c2ccccc2)CC1
inactive: Potency [1] | Potency [2] | Potency [3] | Potency [4] | Potency [5] | Potency [6]

O=C(Nc1ccn[nH]1)c1c(F)cccc1F
inactive: Potency [1] | Potency [2] | Potency [3] | Potency [4] | Potency [5] | Potency [6]

CCOc1cc(C)c(Cl)cc1S(=O)(=O)n1cnc2ccccc21
inactive: Potency [1] | Potency [2] | Potency [3] | Potency [4] | Potency [5] | Potency [6]

CC1OC(OC2C(CO)OC(OCC3OC(OC(=O)C45CCC(C)(C)CC4C4=CCC6C7(C)CCC(OC8OC(CO)C(O)C(OC9OC(CO)C(O)C(O)C9O)C8O)C(C)(C)C7CCC6(C)C4(C)CC5)C(O)C(O)C3O)C(O)C2O)C(O)C(O)C1OC1OC(CO)C(O)C(O)C1O (stereo not given)
inactive: activity, negative = inhibition [1] -12.6% [at 9.52 µM] | activity change, negative = inhibition [2] -8.53% [at 9.73 µM] | activity change, negative = inhibition [3] -3.46% [at 11.6 µM] | activity change, negative = thiol reactive [4] 208% [at 11.5 µM] | activity, negative = inhibition [5] 1.03% [at 11.6 µM] | redox activity (% of DA3003) [6] 10.1% [at 11.5 µM]

C=C(C)C1CCC(C)C12CC(O)C1(C)OC1C2OC(=O)C(N)CCC(=O)O (stereo not given)
inactive: Potency [1] | Potency [2] | Potency [3] | Potency [4] | Potency [5] | Potency [6]

CC(C)CC(=O)O[C@@H]1OC=C(CO[C@@H]2O[C@H](CO)[C@@H](O)[C@H](O)[C@H]2O)[C@H]2[C@@H]3O[C@H]3[C@@](O)(CO)[C@@H]12
inactive: Potency [1] | Potency [2] | Potency [3] | Potency [4] | Potency [5] | Potency [6]

CC1CCC2(OC1)OC1CC3C4CCC5C[C@@H](O[C@@H]6O[C@H](CO[C@@H]7OC[C@@H](O)[C@H](O)[C@H]7O)[C@H](O)[C@H](O)[C@H]6O)CC[C@]5(C)C4CC[C@]3(C)C1C2C (stereo not given in full)
inactive: Potency [1] | Potency [2] | Potency [3] | Potency [4] | Potency [5] | Potency [6]

Cc1ccccc1CN1C2=NCCN2C(=O)C2=C1CCN(Cc1ccccc1)C2
inactive: Potency [1] | Potency [2] | Potency [3] | Potency [4] | Potency [5] | Potency [6]

O=C(O)COCCN1CCN([C@H](c2ccccc2)c2ccc(Cl)cc2)CC1
inactive: Potency [1] | Potency [2] | Potency [3] | Potency [4] | Potency [5] | Potency [6]

Cc1ccc(S(=O)(=O)n2ccc(-c3c(-c4ccc(Cl)cc4)noc3C)n2)cc1
inactive: Potency [1] | Potency [2] | Potency [3] | Potency [4] | Potency [5] | Potency [6]

O=C1NC(=O)C(c2cn3c4c(cccc24)CCC3)C1c1c[nH]c2ccccc12 (stereo not given)
inactive: Potency [1] | Potency [2] | Potency [3] | Potency [4] | Potency [5] | Potency [6]

O=C(CO)[C@@H](O)[C@H](O[C@@H]1O[C@H](CO)[C@H](O)[C@H](O)[C@H]1O)[C@H](O)CO
inactive: Potency [1] | Potency [2] | Potency [3] | Potency [4] | Potency [5] | Potency [6]

C=C1CCCC2(C)CC3(OC)OC(=O)C(C)=C3CC12 (stereo not given)
inactive: Potency [1] | Potency [2] | Potency [3] | Potency [4] | Potency [5] | Potency [6]

CC1=CCC(C(C)(C)O[C@@H]2O[C@H](CO[C@@H]3O[C@@H](C)[C@H](O)[C@@H](O)[C@H]3O)[C@@H](O)[C@H](O)[C@H]2O)CC1 (stereo not given in full)
inactive: Potency [1] | Potency [2] | Potency [3] | Potency [4] | Potency [5] | Potency [6]

CC1=C(CCC(C)O[C@@H]2O[C@H](CO)[C@@H](O)[C@H](O)[C@H]2O)C(C)(C)CCC1=O (stereo not given in full)
active: Potency [4] 6.56 µM
inactive: Potency [1] | Potency [2] | Potency [3] | Potency [5] | Potency [6]

COc1cc2ncnc(N3CCC(Oc4cnc5ccccc5n4)C3)c2cc1OC (stereo not given)
inactive: Potency [1] | Potency [2] | Potency [3] | Potency [4] | Potency [5] | Potency [6]
